Assay outcomes (PubChem BioAssay)
Giardia kill = Giardia lamblia killing; AID 540267; activity change, % at 7.66 µM, hits read low; Giardia lamblia trophozoite viability; hit rate 0.15% among 340,000; in the data active = activity change below about -80%; inconclusive = between about -30% and that limit;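 also: parasites exposed to compound for two days anaerobically before the ATP read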
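Trophozoites 100 cells/well + cpd; 48 hrs, 37 deg C, anaerobic. ATPLite 1-Step added, 15-30 min RT, luminescence read (ATP-based viability).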
IL-1B inflam inh = inhibitors of inflammasome signaling (IL-1 beta secretion); activity change, % at 57.5 µM; THP-1 LPS/ATP IL-1B secretion, AlphaLISA, 16 h; stronger effect = lower value; hit rate 4.7% among 360,000; in the data active = activity change below about -50%; inconclusive = mostly about -30% to -49%
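THP-1 cells pretreated 1 hr with compounds (up to 57.5 uM final), then stimulated with LPS (250 ng/mL final) plus ATP (1.25 mM final); secreted IL-1B measured by AlphaLISA after 16 hr, decreased signal indicating inhibition.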
DT40 TDP1 no CPT = qHTS for Inhibitors of human tyrosyl-DNA phosphodiesterase 1 (TDP1): qHTS in cells in absence of CPT; DT40 Tdp1-/- hTDP1 cells, no CPT, ATP luminescence, 48 h; Potency, µM (top dose mostly 46.2 µM), usual class: inhibitors; hit rate 15% among 420,000; also: nearly all actives have a fitted effect of over 55% in size
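DT40 Tdp1-/-;hTDP1 cells, no CPT (DMSO vehicle only), 400 cells/well; compounds pin-transferred; ≥48 hr, 37 °C; CellTiter-Glo 30 min RT dark, luminescence read.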
DT40 TDP1 CPT = growth inhibition of DT40 Tdp1-/-;hTDP1 cells with camptothecin (screen for TDP1 inhibitors); chicken DT40 Tdp1-/-;hTDP1 cells + 20 nM CPT, ATP luminescence, 48 h; Potency, µM (titrated, usually from 46.2 µM), usual class: inhibitors; hit rate 12% among 420,000; AID 686979; also: nearly all actives have a fitted effect of over 55% in size
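Chicken DT40 Tdp1-/- cells complemented with human TDP1, 400 cells/well, exposed to compounds plus 20 nM camptothecin for at least 48 h at 37 C; viability read as ATP content by CellTiter-Glo luminescence.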
ELG1 DNA repair = blocks ELG1-dependent DNA repair in HEK293T cells. Potency, µM (top dose mostly 46.1 µM), actives largely listed as inhibitors. hit rate 2.3% among 330,000. HEK293T ELG1-luciferase reporter, luminescence, 16 h; DNA damage induced by 5-fluorouridine; also: nearly all actives have a fitted effect of over 55% in size
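HEK293T cells expressing luciferase-tagged ELG1 (2,000/well) received 5-Fluorouridine plus compound or DMSO for 16 hr at 37 °C. Luciferase was read by ONE-Glo luminescence after 30 min at room temperature.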
TDP1 block = TDP1 (human) enzyme inhibition; hit rate 0.28% among 350,000; recombinant TDP1, AlphaScreen DNA substrate cleavage; Q9NUW8; Potency, µM (series often up to 130 µM), most hits filed as inhibitors; AID 485290; also: nearly all actives have a fitted effect of over 40% in size
Target sequence (Q9NUW8 whole entry, looked up): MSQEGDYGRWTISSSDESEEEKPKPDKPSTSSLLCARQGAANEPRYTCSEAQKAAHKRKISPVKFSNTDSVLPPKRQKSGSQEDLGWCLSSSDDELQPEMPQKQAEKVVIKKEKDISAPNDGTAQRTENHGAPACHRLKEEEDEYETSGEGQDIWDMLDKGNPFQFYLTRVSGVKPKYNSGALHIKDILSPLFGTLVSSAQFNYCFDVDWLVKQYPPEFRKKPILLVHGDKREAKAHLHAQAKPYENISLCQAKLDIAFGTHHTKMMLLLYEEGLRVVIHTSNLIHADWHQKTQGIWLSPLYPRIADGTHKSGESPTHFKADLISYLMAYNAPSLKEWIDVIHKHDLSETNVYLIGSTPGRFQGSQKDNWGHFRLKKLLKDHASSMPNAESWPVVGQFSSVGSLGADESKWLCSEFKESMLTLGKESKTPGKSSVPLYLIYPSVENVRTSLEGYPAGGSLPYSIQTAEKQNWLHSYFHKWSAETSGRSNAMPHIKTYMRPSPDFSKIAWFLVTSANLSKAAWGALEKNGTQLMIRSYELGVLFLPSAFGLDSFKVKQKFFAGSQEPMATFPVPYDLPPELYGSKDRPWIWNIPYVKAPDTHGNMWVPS
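Tdp1 1 nM final; 15 min RT w/ cpd; substrate 15 nM, 5 min; beads 10 ug/ml, 10 min; AlphaScreen read. Neg ctrl: no enzyme.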
Hits are given with their value; – = inactive; ? = inconclusive; · = no result given; [ ] = dose if it differs, or a comment. Most compounds without a hit are left out; they make up all but 19% or so of the library. Unless noted, calls follow the shape of the dose curve; as a rule, active = well fitted curve in the direction sought with a large enough effect; inconclusive = small, poorly fitted or top-dose-only effect, or another doubt; inactive = no such curve, though single readings can be large; an effect the other way counts as inactive or inconclusive.

SMILES	Giardia kill	IL-1B inflam inh	DT40 TDP1 no CPT	DT40 TDP1 CPT	ELG1 DNA repair	TDP1 block
COc1cc(F)c(S(=O)(=O)N2CCCN(S(=O)(=O)c3ccc4c(c3)OCCO4)CC2)c(F)c1	·	·	·	·	·	–
CCc1ccc(NC(=O)CN2C(=O)CSc3ccc(S(=O)(=O)N(C)C)cc32)cc1	·	·	–	–	·	–
COc1ccc(CNC(=O)Cc2cn(C)c3ccccc23)c(OC)c1	–	–	–	–	–	·
CC(C)(C)NC(=O)C(c1ccccc1)N(C(=O)CNC(=O)c1cccs1)c1cccnc1 (stereo unspecified)	–	–	–	–	–	·
CNCCCCOc1ccc(C(C)(C)C)cc1Cl	–	-55	?	?	–	–
COc1ccccc1Cn1c(=S)[nH]c2cc(C(=O)NCC3CCCO3)ccc2c1=O (stereo unspecified)	–	–	?	?	?	–
N#CC1=C(SCC(=O)c2ccc(Cl)cc2)NC2=C(C(=O)CCC2)C1c1ccco1 (stereo unspecified)	–	-88	5.8µM	5.2µM	?	–
CCOC(=O)c1cc(-c2ccccc2)n(CCCC(=O)Nc2cccc(C)c2C)c1C	·	·	?	16µM	·	–
Cc1noc(C)c1S(=O)(=O)N1CCC(C(=O)N2CCN(c3ccc(Cl)cc3)CC2)CC1	–	–	?	?	?	–
CCOC(=O)c1cc(-c2ccccc2)n(CCCC(=O)Nc2ccc(C(C)C)cc2)c1C	·	·	21µM	?	·	–
COc1ccccc1C(=O)Nc1nc2ccc(S(=O)(=O)N3CCCC3)cc2s1	·	·	–	–	·	–
CCS(=O)(=O)N1CC(=O)N(c2cc(C)ccc2C)C(C)(C(=O)NC2CCCCC2)C1 (stereo unspecified)	·	·	–	–	·	–
O=C(NCCSCc1ccco1)Nc1cccc(Cl)c1	–	?	?	?	?	–
Cc1ccccc1Cn1cc(S(=O)(=O)CC(=O)Nc2nccs2)c2ccccc21	–	-63.8	?	?	?	–
c1nc(NCc2ccc3c(c2)OCO3)c2cc(-c3ccc4c(c3)OCCO4)ccc2n1	–	·	·	·	–	–
CC(C)C[C@@H](COc1ccccc1)N1CCN(CCc2ccccc2)CCC1=O	–	–	20.6µM	11.2µM	–	·
Cc1cc(N=Nc2ccccc2)cc(C)c1NC(=O)C(F)(F)F	–	?	?	?	·	·
COc1ccc(/C=C(/C#N)c2nc(-c3ccc(-c4ccccc4)cc3)cs2)cc1OC	·	·	11.6µM	?	·	–[12.3 µM]
CCCCc1cc(=O)oc2cc(C)cc(OCC(=O)Nc3ccccn3)c12	–	–	–	–	?	–
O=C(/C=C/c1ccccc1)Nc1nc2n(n1)C(c1ccc(Cl)cc1)C=C(c1ccccc1)N2 (stereo unspecified)	·	·	23µM	21µM	·	–
O=C(Cc1c(F)cccc1Cl)N/N=C/c1cccnc1	–	–	–	–	–	–
N=c1oc2ccc(Cl)cc2cc1C(=O)NC1CCCCCC1	–	·	21µM	26µM	–	–
CNc1ccc(-c2nc3ccccc3s2)cc1	·	·	·	·	·	–
CCCNC(=O)C1(C)CCCN(C(=O)C2(c3ccc(Cl)cc3)CCCC2)C1 (stereo unspecified)	·	–	20.6µM	?	·	·
O=C(NCc1cccnc1)Nc1cccc(Cl)c1Cl	–	–	–	–	?	–
SMILES	Giardia kill	IL-1B inflam inh	DT40 TDP1 no CPT	DT40 TDP1 CPT	ELG1 DNA repair	TDP1 block
O=c1cc(CCl)[nH]c2nc3ccccc3n12	–	-56	–	–	–	–
Cc1ccc2c(=O)c(C(=O)c3ccccc3)cn(CC(=O)Nc3ccccc3)c2n1	·	·	–	–	·	–
O=c1c2ccccc2c(/C=N/NS(=O)(=O)c2ccccc2)c(O)n1-c1ccccn1	–	–	–	–	–	–
CC(C)C[C@H]1CNC(=O)C(=O)N1C[C@H]1CCCN1C[C@H](CC(C)C)N1C[C@H](Cc2ccccc2)N(CCc2ccccc2)C(=O)C1=O	·	–	29µM	21µM	·	·
COc1ccc(C(=O)NCC(c2ccc(N(C)C)cc2)N2CCOCC2)cc1 (stereo unspecified)	·	·	10µM	7.3µM	·	–
COc1ccc(-c2cc(C(F)(F)F)c(C#N)c(SCC(=O)Nc3cccc(C)c3)n2)cc1	·	·	–	–	·	–
CCC(=O)N1N=C(c2ccc(NS(=O)(=O)c3ccccc3)cc2)CC1c1ccco1 (stereo unspecified)	–	–	23.1µM	?	?	–
Cc1ccc(Sc2ncccc2C(=O)NCC(c2ccc(F)cc2)N2CCOCC2)c(C)c1 (stereo unspecified)	–	–	?	15µM	?	–
Cc1ccc(C)c(N(C)C(=O)C2CCN(c3ncnc4c3nc3n4CCCCC3)CC2)c1	·	·	?	?	·	–
CCOc1ccc(/C=C2\SC(=S)N(CC(=O)NCCCN3CCOCC3)C2=O)cc1	–	–	–	–	?	·
C[C@H]1CN([C@@H](C)CO)C(=O)c2cc(/C=C/c3ccccc3)cnc2O[C@H]1CN(C)C(=O)c1cccc(F)c1	·	–	23µM	?	·	·
Cc1nonc1NC(=O)CSc1nc2ccccc2o1	–	–	–	–	–	–[0.0935 µM]
CCN(C(=O)Nc1cn(CC(C)C)c(=O)c2ccccc12)c1cc(C)ccc1C	·	·	9.2µM	9.2µM	·	–
O=C1/C(=C\c2ccc(O)cc2)SC(=S)N1/N=C/c1ccc(O)cc1	–	–	–	–	–	–
CC[C@H]1OC(=O)[C@H](C)[C@@H](O[C@H]2C[C@@](C)(OC)[C@@H](O)[C@H](C)O2)[C@H](C)[C@@H](O[C@@H]2O[C@H](C)C[C@H](N(C)C)[C@H]2O)[C@](C)(O)C[C@@H](C)C(=NOCOCCOC)[C@H](C)[C@@H](O)[C@]1(C)O	–	–	7.3µM	?	–	·
CCOc1ccc(-c2c(=O)n(O)c3ccccc3[n+]2[O-])cc1	–	–	13µM	?	?	·
O=C1c2ccccc2C(Nc2ccc3c(c2)OCCO3)N1c1ccc(Cl)cn1 (stereo unspecified)	–	–	16.4µM	?	–	–
CCCCc1[nH]nc2c1C1(C(=O)N(CC)c3ccccc31)C(C#N)=C(N)O2 (stereo unspecified)	–	–	–	–	–	–
Cc1ccc(C(=O)NCC(=O)N(C)Cc2ccc(Cl)cc2Cl)s1	–	–	?	?	–	–[0.505 µM]
CN(Cc1ccccc1)S(=O)(=O)c1ccc2[nH]c(=O)ccc2c1	–	–	–	–	?	·
Cc1ccc(OCC(=O)Nc2cccc(C)n2)c(C)c1	–	–	–	–	?	–
Cc1ccc2nc(-c3ccncc3)c(NC3CCCCC3)n2c1	–	–	?	23µM	?	–
CC(C)C[C@H]1CN([C@@H](Cc2ccccc2)CN2CCC[C@@H]2CN2C(=O)C(=O)NC[C@@H]2Cc2ccccc2)C(=O)C(=O)N1CCc1ccccc1	·	-67	16µM	16µM	·	·
Cc1ccc(C(=O)N2CCN(C34CC5CC(CC(C5)C3)C4)CC2)o1	–	–	–	–	–	–
O=S(=O)(Nc1ccc(NS(=O)(=O)c2ccccc2)c2ccccc12)c1ccccc1	·	–	?	–	·	·
Cc1sc2ncnc(Sc3nnnn3-c3ccc(Cl)cc3)c2c1C	–	-69.5	?	?	?	–
CCOCCCNC(=O)c1c(NC(=O)c2nc(SCC)ncc2Cl)sc2c1CCCC2	·	·	10µM	?	·	·
CCOC(=O)c1sc(-c2ccccc2)cc1N	–	–	–	–	?	–
Cc1oc2cc(Br)c(O)c(Br)c2c1-c1ccccc1	–	–	?	–	?	·
Cc1oc(-c2ccccc2F)nc1CSCC(=O)NCCc1ccccc1	·	·	18.4µM	13µM	·	–
